# High-throughput results as filed in PubChem BioAssay.
# This is a sample that favours compounds with a hit; in the whole collection about 0.54% have one here.
# Chronic BCR inh = blocks chronic active B-cell receptor signaling | ABC-DLBCL IkBa-CBG/CBR reporter, luminescence ratio, 4 h | Potency, µM (top dose mostly 46.1 µM), for inactives: at the top dose activity change, negative = inhibition, actives largely listed as inhibitors | 340,000 compounds, 0.05% hits; active means well fitted inhibition curve with a large enough effect in the signal ratio, with a control signal flat, not every such curve was filed as active; inconclusive means small, poorly fitted or top-dose-only effect, or effect the other way, or a change in a side signal; the % refers to the signal ratio;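 further: potency means the concentration at half of the fitted maximal effect; plate controls were basal doxycycline-induced cells for no effect and cells given 10 µM MG132 for full effect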
#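 Doxycycline induced both beetle luciferases in TMD8 lymphoma cells; IKK-driven degradation limits the IkappaBalpha-fused green signal, while red luminescence normalises for cell number and nonspecific effects. Compounds tested up to 46 uM, 4 hrs.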
# uPA generation = inhibitors of cell surface uPA generation; cell surface uPA generation assay, qHTS; Potency, µM (doses to about 38.3 µM), inactives show at the highest dose activity change, negative = inhibition, usual class: inhibitors; 330,000 compounds, 0.31% hits; active means well fitted inhibition curve with a large enough effect; inconclusive means small, poorly fitted or top-dose-only effect; inactive means no such curve, though single readings can be large or run the other way; tested in mouse RAW 264.7 cells; further: potency means the concentration at half of the fitted maximal effect; on the % scale 0 is the no-effect control and ±100 the full control effect; nearly all actives have a fitted effect of over 55% in size
# Vif-APOBEC3F blk = inhibitors of Vif-A3F interaction; HeLa A3F-eYFP + Vif (tagged APOBEC3F with the HIV-1 protein that degrades it), YFP fluorescence increase; Potency, µM (top dose mostly 46.1 µM), without a hit: at the highest dose activity, negative = active; 390,000 compounds, 0.2% hits; further: potency means the concentration at half of the fitted maximal effect; % of control where 0% means no effect; nearly all actives have a fitted effect of over 65% in size
#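 HeLa cells stably expressing A3F-eYFP plus Vif, plated and incubated overnight at 37 deg C, then exposed to compounds overnight at 37 deg C. Blocked degradation read as raised yellow fluorescence (Ex 488/Em 500-530).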
# MBNL1-CUG inh = MBNL1-poly(CUG) RNA binding inhibition; Q9NR56; TR-FRET MBNL1-His/biotin-(CUG)12 binding, 665/545 ratio; Potency, µM (doses to about 57.5 µM), inactives show at the top dose activity change, negative = inhibition, actives largely listed as inhibitors; 280,000 compounds, 0.036% hits; AID 2675; active means well fitted inhibition curve with a large enough effect in the signal ratio, with a control signal flat, not every such curve was filed as active; inconclusive means small, poorly fitted or top-dose-only effect, or effect the other way, or a change in a side signal; inactive means no such curve, though single readings can be large or run the other way; the % refers to the signal ratio; further: potency means the concentration at half of the fitted maximal effect; on the % scale 0 is the no-effect control and ±100 the full control effect
# Target sequence (Q9NR56 whole entry, looked up): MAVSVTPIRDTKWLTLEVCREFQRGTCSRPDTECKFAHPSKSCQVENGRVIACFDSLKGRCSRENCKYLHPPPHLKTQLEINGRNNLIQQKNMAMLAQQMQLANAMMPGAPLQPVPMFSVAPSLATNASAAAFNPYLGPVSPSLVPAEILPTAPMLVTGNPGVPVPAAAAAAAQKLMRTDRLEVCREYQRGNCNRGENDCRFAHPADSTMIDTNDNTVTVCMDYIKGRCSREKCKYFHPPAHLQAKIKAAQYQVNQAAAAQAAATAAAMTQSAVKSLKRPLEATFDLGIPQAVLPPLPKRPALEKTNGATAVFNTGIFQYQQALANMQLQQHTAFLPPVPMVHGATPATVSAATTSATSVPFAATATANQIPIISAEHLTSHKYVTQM
#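 MBNL1-His + Biotin-(CUG)12, cpd titration 92 nM–58 uM; Tb anti-His Ab 0.055 ng/ul, SA-XL665 5 nM (final); 60 min RT; ratiometric 665/545 nm, Ex 340 nm; normalized to buffer and full-complex controls.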
# Vif-APOBEC3G blk = blocks the Vif interaction with human APOBEC3G | Q9HC16 | HeLa A3G-eYFP + Vif (tagged APOBEC3G with the HIV-1 protein that degrades it), YFP fluorescence, overnight | Potency, µM (top dose mostly 46.1 µM), for inactives: at the highest dose activity, negative = active, usual class: inhibitors | 410,000 compounds, 0.076% hits; further: potency means the concentration at half of the fitted maximal effect; on the % scale 0 is the no-effect control and ±100 the full control effect; nearly all actives have a fitted effect of over 60% in size
# Target sequence (Q9HC16 whole entry, looked up): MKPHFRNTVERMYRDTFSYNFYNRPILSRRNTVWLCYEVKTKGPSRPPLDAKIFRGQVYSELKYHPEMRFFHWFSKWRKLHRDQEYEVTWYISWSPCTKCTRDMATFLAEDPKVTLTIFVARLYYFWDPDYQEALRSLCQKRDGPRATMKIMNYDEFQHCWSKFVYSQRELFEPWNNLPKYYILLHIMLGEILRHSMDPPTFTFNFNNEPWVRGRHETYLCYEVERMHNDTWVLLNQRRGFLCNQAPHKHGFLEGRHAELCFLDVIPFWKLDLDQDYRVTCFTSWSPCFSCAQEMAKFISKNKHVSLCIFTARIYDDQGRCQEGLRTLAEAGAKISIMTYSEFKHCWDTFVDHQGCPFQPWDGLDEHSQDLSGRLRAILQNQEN
#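 Read-out is eYFP fluorescence (Ex 488/Em 500-530) from Vif-expressing HeLa A3G-eYFP cells; more signal means A3G escaped Vif-mediated degradation. Cells plated overnight, compound pinned in, incubated overnight at 37 deg C.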
# TCR act = T cell receptor activation. 330,000 tested, under 10 active. primary human leukocytes, anti-CD3, IL-2 HTRF, 48 h. Potency, µM (titrated, usually from 9.22 µM), for inactives: top-dose activation of IL-2 secretion, actives largely listed as activators; further: % of control where 0% means no effect
#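 IL-2 produced over 48 hr by a-CD3 bead-stimulated primary human leukocytes exposed to compounds was detected with a homogeneous time-resolved FRET immunoassay, 665nm acceptor signal after 320nm excitation.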
# * hit, by the source's call; ? = inconclusive; · = no result given; [ ] = another dose, or the depositor's remark. Unless noted, the call rests on the fitted dose curve; in most records, active means well fitted curve in the direction sought with a large enough effect; inconclusive means small, poorly fitted or top-dose-only effect, or another doubt; inactive means no such curve, though single readings can be large; an effect the other way counts as inactive or inconclusive.
SMILES,Chronic BCR inh,uPA generation,Vif-APOBEC3F blk,MBNL1-CUG inh,Vif-APOBEC3G blk,TCR act
COc1cccc(C2C=C(c3ccc(Br)s3)Nc3ncnn32)c1OC (stereo not given),2.0%,-2.0%,?,197.1%,-1.1%,7.3%
Oc1ccc(N=Nc2ccccc2)o1,?,6.31µM*,-3.8%,-4.5%,-25.6%,-6.0%
COC(=O)c1sc(NC(=O)c2ccco2)nc1C,8.0%,-0.2%,-4.2%,58.0%,-9.9%,1.0%
CN(C)c1ccc(/C=C/c2ccnc3ccc4ccccc4c23)cc1,·,·,·,·,5.9%,·
CCN1C(=O)/C(=C2/Sc3ccc(OC)cc3N2C)SC1=Nc1cccc(O)c1,7.4%,18.4%,?,15.8%,10µM*,-0.2%
Nc1nc(N)c2c(Oc3ccc(F)cc3)cccc2n1,·,·,·,·,1.2%,·
CC(=O)N1N=C(c2ccc(C)cc2)OC1c1ccc(Br)cc1 (stereo not given),?,4.2%,-0.1%,-19.0%,0.8%,-1.0%
CCS(=O)(=O)N1CCc2cc(C(=O)N3CCN(c4cccc(C(F)(F)F)c4)CC3)ccc21,·,·,-6.2%,·,12.6µM*,·
O=c1ccc(N=Nc2ccccc2)ccc1O,?,-4.2%,-15.0%,?,0.5%,-4.4%
O=C(CCl)Nc1ccc(S(=O)(=O)NC2=NCCCCC2)cc1,?,-0.1%,13.8%,·,?,0.8%[46.1 µM]
CCCCCCCC[n+]1cccc2c3ccccc3ccc21,?,0.891µM*,-0.5%,?,-1.5%,0.7%
O=[N+]([O-])c1ccc2c(c1)C=C/C2=C/c1ccccc1,·,·,·,·,-7.6%,·
COC(=O)c1cc(Nc2nc3ccccc3nc2NS(=O)(=O)c2ccc(C)cc2)ccc1Cl,·,·,11.2µM*,·,-7.4%,·
Cc1nn(-c2ccccc2)c(C)c1C(=O)OCC(=O)Nc1ccccc1F,?,10µM*,-1.5%,·,-0.7%,-0.7%
Cc1ccc(-n2nc3c(SCCN4CCOCC4)nnc(C)c3c2C)cc1,?,-6.8%,25.1µM*,58.7%,?,-6.2%[46.1 µM]
C/C(=N\Nc1nc(C)cc(-c2ccccc2)n1)c1cccc(N)c1,?,10µM*,3.7%,5.8%,2.8%,·
O=C(C[n+]1ccccc1Cl)c1ccc(Br)cc1,·,·,·,·,-4.5%,·
CCN(CC)c1ccc2c(c1)oc(=O)c1c(Cl)cc(=O)oc12,-0.8%,-7.6%,25.1µM*,155.9%,?,-5.5%
Cc1cc(C)c2c(C)ccnc2c1,·,·,·,·,-4.5%,·
CCCCOc1ccc(CSC2=NCCN2)cc1[N+](=O)[O-],?,6.31µM*,1.7%,15.9%,?,-7.9%[46.1 µM]
C=C(c1nc2ccccc2s1)C1Cc2cccc3c2N(CCC3)C1 (stereo not given),·,·,·,·,10.8%,·
CCc1c(C)nc(SCC(=O)c2cccs2)c(C#N)c1C,?,-15.2%,?,13.7%,12.6µM*,5.9%
CN(N=O)c1ccc(/C=C/c2ccnc3ccccc23)cc1,·,·,·,·,-0.4%,·
CCC1=NN(C(=O)c2ccccc2O)C(O)(c2ccccc2)C1 (stereo not given),?,11.2µM*,-12.2%,-4.5%,?,-11.6%
CC1=C/C(=C\c2ccc(N(C)C)cc2)c2ccccc21,·,·,·,·,0.9%,·
SMILES,Chronic BCR inh,uPA generation,Vif-APOBEC3F blk,MBNL1-CUG inh,Vif-APOBEC3G blk,TCR act
CN(C)c1ccc(/C=C/c2ccnc3ccc(I)cc23)cc1,·,·,·,·,8.91µM*,·
c1ccc(C2=Nn3c(nnc3-c3cc(-c4ccccc4)n[nH]3)SC2)cc1,11.6µM*,-15.3%,-3.2%,3.0%,-8.3%,0.6%
COc1ccc(OC)c(NC(=O)Cn2cnc3onc(-c4ccc(Cl)cc4)c3c2=O)c1,·,·,-9.1%,·,1.26µM*,·
Cc1cc2ccccc2c[n+]1C1CCCCC1,·,·,·,·,3.2%,·
O=C(NC(=S)Nc1nc2ccccc2s1)c1ccco1,?,-7.9%,?,74.0%,-0.2%,8.1%[46.1 µM]
CC(=O)Nc1ccc(NC(=O)COC(=O)c2c(C)nn(-c3ccccc3)c2C)cc1,?,4.1%,2.9%,·,-0.1%,-2.0%[46.1 µM]
Cc1nc(Sc2nnnn2C2CC2)c2c(-c3ccccc3)csc2n1,·,·,·,·,1.1%,·
O=C(CCNC(=O)c1ccc([N+](=O)[O-])cc1)Nc1ccccc1N1CCCC1,0.4%,10.5%,-2.1%,?,0.5%,-2.8%
COC(=O)c1c(NC(=O)c2ccc(S(=O)(=O)N3CCCC(C)C3)cc2)sc2c1CCN(C(C)C)C2 (stereo not given),0.5%,·,?,·,-2.1%,·
COc1ccc2nc(SCC(=O)NC(C)C)[nH]c2c1,0.3%,1.1%,-13.1%,3.7%,4.4%,-2.0%
Clc1ccc(/C=C\c2nccc3c2[nH]c2ccccc23)cc1,?,-3.7%,?,-2.6%,-16.8%,-4.8%
NC(=O)C1CCN(c2nc3ccccc3nc2NS(=O)(=O)c2ccc(Br)cc2)CC1,3.4%,1.9%,25.1µM*,·,-0.8%,4.3%
C=CCn1c(O)c(N=NC(=O)CNC(=O)c2ccco2)c2ccccc21,-2.8%,10µM*,-16.6%,?,?,1.7%[46.1 µM]
N#Cc1cc(Oc2cccc3cccnc23)c(-n2nnc3ccccc32)cc1C#N,7.94µM*,·,?,7.3%,?,1.0%
O=C(CN1CCCC1)N/N=C/c1c(O)ccc2ccccc12,-1.1%,5.01µM*,0.9%,?,-1.2%,-5.3%
CN(C)S(=O)(=O)c1ccc(Cl)c(NC(=O)CN2C(=O)NC(C)(C3CC3)C2=O)c1 (stereo not given),-3.7%,5.62µM*,-17.9%,-3.1%,-5.3%,-2.4%
Cc1ccc(CNC(=O)c2ccc3c(c2)NC(=O)C(CS(=O)(=O)Cc2cccc(C)c2)N3)cc1 (stereo not given),·,·,22.4µM*,·,-13.2%,·
COc1ccc(C(CCN2CCCC2)c2c(OC)cc(OC)c3c(-c4ccccc4)cc(=O)oc23)cc1 (stereo not given),-5.7%,-11.4%,-18.2%,0.4%,1.2%,0.0%
C/C(=N\Nc1nc(C)cc(-c2ccccc2)n1)c1ccc(O)cc1,15.3%,10µM*,-0.7%,8.5%,-2.0%,2.4%
COc1ccc(/C=C2\SC(=Nc3ccccc3)NC2=O)cc1,-0.4%,·,·,8.4%,·,·
O=C1CC(c2ccccc2)Cc2[nH]c(=O)c(C(=O)O)cc21 (stereo not given),·,·,·,·,1.8%,·
